Reference: PubChem BioAssay (NCI)
Several values for one entry are separate records, joined by “and”; a condition that tells them apart may be missing. Identical values can stand only once. Compounds without any hit were thinned out: in the full panel of roughly 83,000, 20% have a hit.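 The endpoint reported here, percent growth, reads 100 for growth as untreated, 0 for no net growth and -100 for all cells dead.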 A structure can be active in one record and inactive in another. Activity calls are given as the source filed them. Rule for the calls: active = growth percent below 10; inactive = the rest. Where a SMILES comes first, the peptide text is derived from it.

How the values were obtained:
Assay in all cases: NCI-60 one-dose screen, 48 h (100 = growth as untreated, 0 = no growth, -100 = all killed)
HCT-15 colon = settings: 10 µM unless noted
HT29 colon = settings: 10 µM unless noted
SNB-75 CNS = settings: 10 µM unless noted
SNB-19 CNS = settings: 10 µM unless noted
U251 CNS = settings: 10 µM unless noted
PC-3 prostate = settings: 10 µM unless noted
SK-MEL-5 melanoma = settings: 10 µM unless noted
UACC-62 melanoma = settings: 10 µM unless noted
LOX IMVI melanoma = settings: 10 µM unless noted
SK-MEL-2 melanoma = settings: 10 µM unless noted
SN12C renal = settings: 10 µM unless noted
UO-31 renal = settings: 10 µM unless noted
TK-10 renal = settings: 10 µM unless noted
CAKI-1 renal = settings: 10 µM unless noted
A498 renal = settings: 10 µM unless noted
CCRF-CEM leukemia = settings: 10 µM
MOLT-4 leukemia = settings: 10 µM unless noted
ACHN renal = settings: 10 µM unless noted
SK-MEL-28 melanoma = settings: 10 µM unless noted
EKVX NSCLC = settings: 10 µM

SMILES	growth (HCT-15 colon)	growth (HT29 colon)	growth (SNB-75 CNS)	growth (SNB-19 CNS)	growth (U251 CNS)	growth (PC-3 prostate)	growth (SK-MEL-5 melanoma)	growth (UACC-62 melanoma)	growth (LOX IMVI melanoma)	growth (SK-MEL-2 melanoma)	growth (SN12C renal)	growth (UO-31 renal)	growth (TK-10 renal)	growth (CAKI-1 renal)	growth (A498 renal)	growth (CCRF-CEM leukemia)	growth (MOLT-4 leukemia)	growth (ACHN renal)	growth (SK-MEL-28 melanoma)	growth (EKVX NSCLC)
O=C(CO)C(O)C(O)C(O)C(O)CO (configuration not stated)	103% (inactive)	109% (inactive)	106% (inactive) and 89.1% (inactive)	104% (inactive) and 103% (inactive)	95.7% (inactive) and 95.4% (inactive)	101% (inactive) and 96.1% (inactive)	95.4% (inactive) and 103% (inactive)	98.3% (inactive) and 101% (inactive)	103% (inactive) and 98.5% (inactive)	104% (inactive) and 108% (inactive)	99.8% (inactive) and 97.3% (inactive)	97.8% (inactive) and 96.6% (inactive)	106% (inactive) and 102% (inactive)	102% (inactive) and 101% (inactive)	97.5% (inactive) and 100% (inactive)	103% (inactive) and 105% (inactive)	106% (inactive) and 95.8% (inactive)			
CCCCNc1ccc(Nc2ccccc2)cc1	94.6% (inactive)	51.5% (inactive)	84.2% (inactive)	76.4% (inactive)	34.8% (inactive)	50.8% (inactive)	67.3% (inactive)	60.6% (inactive)	64.9% (inactive)	87.3% (inactive)	71.9% (inactive)	86.6% (inactive)	73.6% (inactive)	94.6% (inactive)	82.7% (inactive)	24.5% (inactive)	84.6% (inactive)			
OC1COC(OCc2ccccc2)C(O)C1O (configuration not stated)	98% (inactive)	111% (inactive)	90.5% (inactive)		95.4% (inactive)	105% (inactive)	101% (inactive)	106% (inactive)	94% (inactive)	99% (inactive)	99.4% (inactive)	81.9% (inactive)		105% (inactive)	92.9% (inactive)		98.9% (inactive)	106% (inactive)		
NC(Cc1ccccc1)C(=O)NC(Cc1ccccc1)C(=O)O (stereo not drawn) (H-Phe-Phe-OH; configuration not given here)	106% (inactive) and 98.3% (inactive)	101% (inactive) and 104% (inactive)	88.1% (inactive) and 93.5% (inactive)	94.5% (inactive) and 100% (inactive)	99% (inactive) and 94% (inactive)	95.2% (inactive) and 90.6% (inactive)	100% (inactive) and 94.8% (inactive)	104% (inactive)	95.3% (inactive) and 103% (inactive)	99.1% (inactive) and 104% (inactive)	103% (inactive) and 101% (inactive)	88.5% (inactive) and 86.9% (inactive)	105% (inactive)	106% (inactive) and 97.1% (inactive)	93.2% (inactive) and 102% (inactive)	118% (inactive) and 98.4% (inactive)	100% (inactive) and 101% (inactive)			
O=CN1CCCCC1	106% (inactive)	108% (inactive)	94.3% (inactive)	107% (inactive)	110% (inactive)	106% (inactive)	100% (inactive)		96.6% (inactive)	125% (inactive)	104% (inactive)	97.2% (inactive)	125% (inactive)	96.9% (inactive)	84.1% (inactive)	115% (inactive)	121% (inactive)	109% (inactive)		
CC(C)(O)C(=O)O	105% (inactive)	104% (inactive)	94.6% (inactive)	103% (inactive)	97.9% (inactive)	98.2% (inactive)	103% (inactive)	103% (inactive)	101% (inactive)	112% (inactive)	102% (inactive)	95.2% (inactive)	98.9% (inactive)	101% (inactive)	103% (inactive)		108% (inactive)	104% (inactive)		
COc1ccc(C(=O)CC(c2ccccc2)C(C#N)c2ccccc2)cc1 (configuration not stated)	96.5% (inactive)	82.3% (inactive)	83.8% (inactive)	92.4% (inactive)	83.2% (inactive)	64.8% (inactive)	86.6% (inactive)		85.2% (inactive)	71.6% (inactive)	86.8% (inactive)	69.2% (inactive)	88% (inactive)	74.2% (inactive)	86.5% (inactive)	84.1% (inactive)	76.4% (inactive)	88.8% (inactive)	97% (inactive)	84.9% (inactive)
O=[N+]([O-])c1cccc(SSc2cccc([N+](=O)[O-])c2)c1	91.9% (inactive)	102% (inactive)	102% (inactive)	91.1% (inactive)	99.2% (inactive)	82.6% (inactive)	99.4% (inactive)	94.2% (inactive)	100% (inactive)	98.5% (inactive)	93.7% (inactive)	86.5% (inactive)	109% (inactive)	103% (inactive)	119% (inactive)	50.6% (inactive)	82.1% (inactive)	99.5% (inactive)		
CCCCCCCCCCCCCCCc1ccc(N)c(OC2OC(CO)C(O)C(O)C2O)c1 (configuration not stated)	98.4% (inactive)	103% (inactive)		101% (inactive)	89.7% (inactive)	58.3% (inactive)	111% (inactive)	76.3% (inactive)	86.3% (inactive)	80.6% (inactive)	87.6% (inactive)	57.6% (inactive)	113% (inactive)		79.2% (inactive)	5.48% (active)	60.8% (inactive)			
OCCN1CCCCCCC1	91.4% (inactive)	106% (inactive)	115% (inactive)	101% (inactive)		93.5% (inactive)	102% (inactive)	101% (inactive)	103% (inactive)	112% (inactive)	93.7% (inactive)	88% (inactive)	99.9% (inactive)	93.2% (inactive)	100% (inactive)		106% (inactive)	103% (inactive)	104% (inactive)	
Brc1ccc(SSc2ccc(Br)cc2)cc1	77.3% (inactive)	97.2% (inactive)	77.2% (inactive)	87.9% (inactive)	65.8% (inactive)	39.7% (inactive)	54.7% (inactive)	96.9% (inactive)	3.5% (active)	101% (inactive)	63.8% (inactive)	49.6% (inactive)	97.1% (inactive)	106% (inactive)	71.2% (inactive)	8.01% (active)	4.43% (active)			
O=C(Cc1ccccc1)c1ccc(O)c(Cl)c1	13.9% (inactive)	30.2% (inactive)	72.7% (inactive)	74.8% (inactive)	73% (inactive)	53.2% (inactive)	27.5% (inactive)	26.8% (inactive)	15.2% (inactive)	64.9% (inactive)	31.1% (inactive)	36.5% (inactive)	47.4% (inactive)	42.1% (inactive)	105% (inactive)	-27.2% (active)	22.6% (inactive)			
O=C1NC(N/N=C\C(O)C(O)C(O)CO)=N/C1=C/c1ccc(Cl)cc1 (configuration not stated)								3.82% [100 µM] (active) and -100% [100 µM] (active) and 32.5% [100 µM] (inactive)					54.4% [100 µM] (inactive) and -100% [100 µM] (active) and 89.6% [100 µM] (inactive)							
Cl	102% (inactive)	106% (inactive)	96.9% (inactive)	99.3% (inactive)	102% (inactive)	106% (inactive)	105% (inactive)	105% (inactive)	97% (inactive)		104% (inactive)	87.1% (inactive)	109% (inactive)	95.6% (inactive)	88.1% (inactive)	106% (inactive)	88.5% (inactive)			
Cc1ccc(=O)[nH]n1	110% (inactive) and 105% (inactive)	108% (inactive) and 99.5% (inactive)	108% (inactive) and 103% (inactive)	93.9% (inactive)	99.7% (inactive) and 92.4% (inactive)	96.3% (inactive) and 92% (inactive)	101% (inactive) and 105% (inactive)	106% (inactive) and 104% (inactive)	94.7% (inactive) and 107% (inactive)	116% (inactive) and 99.5% (inactive)	107% (inactive) and 99.3% (inactive)	90.9% (inactive) and 95.1% (inactive)	110% (inactive) and 101% (inactive)	103% (inactive) and 97.7% (inactive)	110% (inactive) and 94.1% (inactive)	107% (inactive) and 99.6% (inactive)	105% (inactive) and 101% (inactive)	114% (inactive) and 108% (inactive)		
Fc1ccc([I+]c2ccc(F)cc2)cc1	94.3% (inactive)	38.2% (inactive)	80% (inactive)	70% (inactive)	66.4% (inactive)	63.5% (inactive)	52.2% (inactive)	82.5% (inactive)	47.9% (inactive)	68.8% (inactive)	92.9% (inactive)	74.6% (inactive)	71.2% (inactive)	61.2% (inactive)	78.3% (inactive)	48.2% (inactive)	54.8% (inactive)			
NC(=O)NCCCC(N)C(=O)O (configuration not stated)	109% (inactive)	101% (inactive)	104% (inactive)	92.1% (inactive)	96.2% (inactive)	95.5% (inactive)	113% (inactive)	102% (inactive)	67.6% (inactive)	95.4% (inactive)	104% (inactive)	82.8% (inactive)	99.3% (inactive)	84.6% (inactive)	113% (inactive)		88.7% (inactive)			
